From PubChem BioAssay (NCATS) come the findings set out here.

The target in assay [1] is Rap guanine nucleotide exchange factor 3 (Homo sapiens) (UniProt O95398). Put plainly: Confirmatory qHTS for antagonist of cAMP-regulated guanine nucleotide exchange factor 3 (EPAC1) (AID 1645880). Further: nearly all actives have a fitted effect of over 55% in size. Further: potency means the concentration at half of the fitted maximal effect. In outline: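 Released BODIPY-GDP fluoresces less than Rap1-bound BODIPY-GDP; the signal is followed at 480/540 nm at 5-min intervals over 30 min, after 5 min at room temperature. Reactions contain 100 nM EPAC1, 250 nM RAP1B-BODIPY-GDP and 50 uM GDP; results are normalized to ATA and DMSO.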
(In general: Quantitative high-throughput screening tests each substance at several concentrations.)

For assay [2] the target is unchanged. The assay can be described thus: Confirmatory qHTS for agonist of cAMP-regulated guanine nucleotide exchange factor 3 (EPAC1) (AID 1645881). Further: nearly all actives have a fitted effect of over 75% in size. Further: potency means the concentration at half of the fitted maximal effect.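 On activation: EPAC1 catalysed release of BODIPY-GDP from Rap1B seen as fluorescence loss; 100% = effect of cAMP agonist control.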
The target in assay [3] is Rap guanine nucleotide exchange factor 4 (Homo sapiens) (UniProt Q8WZA2). Put plainly: Confirmatory qHTS for agonist of cAMP-regulated guanine nucleotide exchange factor 4 (EPAC2) (AID 1645884).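 Further: nucleotide exchange releases bodipy-GDP from Rap1 and this lowers its fluorescence; nearly all actives have a fitted effect of over 65% in size.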 Further: potency means the concentration at half of the fitted maximal effect. On activation: on the % scale 0 is the no-effect control and ±100 the full control effect.
The target is the same in assay [4]. The assay can be described thus: Confirmatory qHTS for antagonist of cAMP-regulated guanine nucleotide exchange factor 4 (EPAC2) (AID 1645885). Further: nearly all actives have a fitted effect of over 25% in size. On activity change, negative = inhibition: on the % scale 0 is the no-effect control and ±100 the full control effect.
Assay [5] concerns the target Rap guanine nucleotide exchange factor 3 (Homo sapiens) (UniProt O95398). The assay can be described thus: Counterscreen qHTS for antagonist of cAMP-regulated guanine nucleotide exchange factor 3 (EPAC1) (AID 1645888). Further: % of control where 0% means no effect. In outline:
(§1)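 Rap1B-BODIPY-GDP 250 nM + GDP 50 uM; cpds 7-pt, final 9.74 nM–152 uM (activator mode) or from 7.32 nM upwards (inhibitor mode); RT; FI 480/540 nm at 5 and 30 min, then ± cAMP, reread.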
On the technique in general: A counterscreen serves to expose hits that act by an unwanted route or on another target.

Assay [6] has the same target. Put plainly: Counterscreen qHTS for agonist of cAMP-regulated guanine nucleotide exchange factor 3 (EPAC1) (AID 1645889). Further: nearly all actives have a fitted effect of over 40% in size. Further: potency means the concentration at half of the fitted maximal effect. On activation: % of control where 0% means no effect. In a few lines:
as §1

Each structure is given as a SMILES string. Inconclusive results are not listed. Unmarked numbers belong to inactive results. Active and inactive are the calls of the source. The call rests on the fitted dose curve; in most records, active means well fitted curve in the direction sought with a large enough effect; inconclusive means small, poorly fitted or top-dose-only effect, or another doubt; inactive means no such curve, though single readings can be large; an effect the other way counts as inactive or inconclusive.

Rap guanine nucleotide exchange factor 3 (Homo sapiens), sequence (O95398 whole entry, looked up): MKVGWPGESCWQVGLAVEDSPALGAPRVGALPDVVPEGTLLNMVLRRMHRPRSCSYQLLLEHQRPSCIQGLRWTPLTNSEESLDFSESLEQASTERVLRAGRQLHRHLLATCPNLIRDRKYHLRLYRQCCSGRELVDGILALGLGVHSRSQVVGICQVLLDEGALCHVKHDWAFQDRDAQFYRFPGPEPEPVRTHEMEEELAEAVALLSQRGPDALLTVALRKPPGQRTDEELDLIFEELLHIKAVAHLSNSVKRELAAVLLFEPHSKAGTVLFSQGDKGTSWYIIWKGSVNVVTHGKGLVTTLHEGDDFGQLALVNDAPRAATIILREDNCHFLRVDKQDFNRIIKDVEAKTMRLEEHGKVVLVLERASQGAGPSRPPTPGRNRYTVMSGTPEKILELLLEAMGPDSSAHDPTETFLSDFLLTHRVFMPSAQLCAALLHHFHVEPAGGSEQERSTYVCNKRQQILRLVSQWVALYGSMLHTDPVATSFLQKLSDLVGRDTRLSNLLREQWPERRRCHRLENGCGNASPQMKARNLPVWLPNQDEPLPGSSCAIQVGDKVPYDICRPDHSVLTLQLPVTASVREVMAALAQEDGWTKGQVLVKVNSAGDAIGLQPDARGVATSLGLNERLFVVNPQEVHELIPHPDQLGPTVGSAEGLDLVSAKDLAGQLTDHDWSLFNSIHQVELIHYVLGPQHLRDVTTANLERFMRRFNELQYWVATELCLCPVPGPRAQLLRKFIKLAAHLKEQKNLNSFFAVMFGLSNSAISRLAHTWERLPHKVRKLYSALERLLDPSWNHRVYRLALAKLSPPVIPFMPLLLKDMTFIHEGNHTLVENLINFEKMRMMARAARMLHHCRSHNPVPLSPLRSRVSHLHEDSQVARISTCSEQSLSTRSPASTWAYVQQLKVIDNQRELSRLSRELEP
Rap guanine nucleotide exchange factor 4 (Homo sapiens), sequence (Q8WZA2 whole entry, looked up): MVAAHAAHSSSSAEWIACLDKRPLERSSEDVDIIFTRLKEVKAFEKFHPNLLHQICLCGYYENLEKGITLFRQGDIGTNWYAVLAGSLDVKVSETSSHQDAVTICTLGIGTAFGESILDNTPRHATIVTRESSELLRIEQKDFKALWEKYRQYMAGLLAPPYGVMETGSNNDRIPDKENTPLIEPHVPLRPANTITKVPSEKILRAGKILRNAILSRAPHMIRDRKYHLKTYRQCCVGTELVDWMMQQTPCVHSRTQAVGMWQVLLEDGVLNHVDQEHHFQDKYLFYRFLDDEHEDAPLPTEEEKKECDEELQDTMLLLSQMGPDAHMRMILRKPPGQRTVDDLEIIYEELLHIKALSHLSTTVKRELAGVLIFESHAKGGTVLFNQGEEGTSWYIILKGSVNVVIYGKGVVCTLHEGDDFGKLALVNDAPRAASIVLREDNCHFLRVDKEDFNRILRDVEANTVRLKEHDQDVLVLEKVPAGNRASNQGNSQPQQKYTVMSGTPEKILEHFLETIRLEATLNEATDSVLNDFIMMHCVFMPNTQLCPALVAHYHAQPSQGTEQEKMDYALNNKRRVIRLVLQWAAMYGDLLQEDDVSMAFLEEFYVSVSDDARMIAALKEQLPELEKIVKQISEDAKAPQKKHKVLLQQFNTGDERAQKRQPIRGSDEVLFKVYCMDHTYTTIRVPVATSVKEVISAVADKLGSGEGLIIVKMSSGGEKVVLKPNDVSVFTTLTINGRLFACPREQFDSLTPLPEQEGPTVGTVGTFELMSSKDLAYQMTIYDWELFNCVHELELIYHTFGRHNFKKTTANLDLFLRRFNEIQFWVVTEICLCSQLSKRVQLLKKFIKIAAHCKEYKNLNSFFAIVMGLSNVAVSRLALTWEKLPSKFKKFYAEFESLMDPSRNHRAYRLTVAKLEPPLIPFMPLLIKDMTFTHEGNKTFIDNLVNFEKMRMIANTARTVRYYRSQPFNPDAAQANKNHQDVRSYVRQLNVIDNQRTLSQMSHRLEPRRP

Regarding `COCOCCn1cc(CN2CCS(=O)(=O)N(Cc3ccc(-c4ccc(Cl)cc4)cc3)C(CC(C)C)C2=O)nn1` (stereo not given), the Potency entry in assay [1], in assay [2], in assay [3], in assay [4], in assay [5] and in assay [6] was “inactive” each time.

`COc1cc(-c2c(CCO)sc3ccccc23)cc(OC)c1OC`: the Potency entry in assay [1], in assay [2] and in assay [4] was “inactive” in each case. Also, the activation in assay [3] was 1.4% [at 17.1 µM, percent relative to cAMP agonist control]; in assay [6], 8.02% [at 30.8 µM]. The activity change, negative = inhibition in assay [5] was -51.2% [at 30.8 µM].

Consider `CCCCN1C(=O)/C(=C/C=C2\Oc3ccccc3N2CC)SC1=S`, for which the Potency entry in assay [1], in assay [4] and in assay [5] was “inactive” throughout. The Potency in assay [2] is 112 µM (active); in assay [3] it was 100 µM (active); in assay [6], 1.78 µM (active).

Regarding `CCc1nnc(NS(=O)(=O)c2ccc(NC(=S)NC(=O)/C=C/c3ccccc3)cc2)s1`, the Potency in assay [1] is 67.5 µM (active). Besides, the Potency entry in assay [2], in assay [3], in assay [4], in assay [5] and in assay [6] was “inactive” throughout.

Take `O=C(c1ccccc1)c1nn(-c2ccccc2)c(=O)cc1-c1ccccc1`: the Potency result in assay [1], in assay [2], in assay [3], in assay [4], in assay [5] and in assay [6] was “inactive” each time.

For the compound `CC(C)CNC(=O)c1[nH]c(C(F)(F)F)nc1-c1ccccc1`, the Potency result in assay [1], in assay [2] and in assay [4] was “inactive” in each case. Besides, the activation in assay [3] is 3.83% [at 17.1 µM, percent relative to cAMP agonist control]; in assay [6], 30.5% [at 30.8 µM]. In addition, the activity change, negative = inhibition in assay [5] was -17.1% [at 30.8 µM].

As for `Cc1ccc(S(=O)(=O)/N=C2/NC(=O)/C(=C/c3ccccc3)S2)cc1`, the Potency in assay [1] was 42.6 µM (active). The Potency result in assay [2], in assay [3], in assay [4], in assay [5] and in assay [6] was “inactive” each time.

Consider `O=C(OCc1c(-c2ccccc2)ncc2ccccc12)c1ccco1`, for which the Potency result in assay [1], in assay [2], in assay [3], in assay [4], in assay [5] and in assay [6] was “inactive” each time.

As to `O=C(Nc1cc(-c2ccccc2)sc1C(=O)O)c1cccc(F)c1`, the Potency in assay [1] was 47.8 µM (active). In addition, the Potency result in assay [2], in assay [3], in assay [4], in assay [5] and in assay [6] was “inactive” each time.

As for `COc1ccc(Br)cc1CNC(=O)c1ccc2nc(C(C)C)oc2c1`, the Potency entry in assay [1], in assay [2], in assay [3], in assay [5] and in assay [6] was “inactive” in each case. The outcome in assay [4] is “inactive [at 12.7 µM]”.

As for `COc1cc2c(cc1OC)C(c1ccccc1Cl)N(C)CC2` (stereo not given), the Potency result in assay [1], in assay [2] and in assay [4] was “inactive” throughout. For the same compound, the activation in assay [3] was 2.32% [at 17.1 µM, percent relative to cAMP agonist control]; in assay [6], 9.1% [at 30.8 µM]. The activity change, negative = inhibition in assay [5] was 3.04% [at 30.8 µM].

On to `Cc1[nH]n(-c2ccccc2)c(=O)c1C(c1cc(Cl)ccc1O)c1c(C)[nH]n(-c2ccccc2)c1=O`, for which the Potency is 75.7 µM (active) in assay [1] and 2.51 µM (active) in assay [6]. Further, the Potency entry in assay [2], in assay [3], in assay [4] and in assay [5] was “inactive” each time.

As to `CCCNC(=O)C1CCN(S(=O)(=O)c2ccc3[nH]c(=O)ccc3c2)CC1`, the Potency result in assay [1], in assay [2], in assay [3], in assay [4], in assay [5] and in assay [6] was “inactive” each time.

In the case of `O=C(NCC1CCCO1)c1ccc(C(=O)NCC2CCCO2)cc1` (stereo not given), the Potency result in assay [1], in assay [2] and in assay [4] was “inactive” throughout. In addition, the activation in assay [3] is 5.86% [at 17.1 µM, percent relative to cAMP agonist control]; in assay [6], -3.36% [at 30.8 µM]. In assay [5], the activity change, negative = inhibition was -1.36% [at 30.8 µM].

Regarding `O=C(Nc1ccc(Cl)cc1C(=O)O)c1ccc2c(c1)C(=O)N(Cc1ccco1)C2=O`, in assay [1], the Potency is 39.8 µM (active). Moreover, the Potency entry in assay [2] and in assay [4] was “inactive” each time. The activation in assay [3] was -2.6% [at 17.1 µM, percent relative to cAMP agonist control]; in assay [6], 16.2% [at 30.8 µM]. Besides, in assay [5], the activity change, negative = inhibition is -16.1% [at 30.8 µM].

On to `Cc1ccc(C(=O)Nc2sc(C)c(C)c2C(=O)c2ccccc2)cc1`, for which the Potency entry in assay [1], in assay [2] and in assay [4] was “inactive” throughout. In addition, the activation in assay [3] was 4.34% [at 17.1 µM, percent relative to cAMP agonist control]; in assay [6], -4.34% [at 30.8 µM]. Further, the activity change, negative = inhibition in assay [5] was -1.59% [at 30.8 µM].

In the case of `CCc1ccc2oc(C(=O)Nc3ccccc3OC)cc(=O)c2c1`, the Potency entry in assay [1], in assay [2], in assay [3], in assay [5] and in assay [6] was “inactive” in each case. In addition, the outcome in assay [4] was “inactive [at 12.7 µM]”.

Turning to `Cc1onc(-c2c(F)cccc2Cl)c1C(=O)Oc1ccccc1`, the Potency entry in assay [1], in assay [2] and in assay [4] was “inactive” each time. Further, the activation is 1.99% [at 17.1 µM, percent relative to cAMP agonist control] in assay [3] and 7.91% [at 30.8 µM] in assay [6]. The activity change, negative = inhibition in assay [5] was -3.3% [at 30.8 µM].

On to `CC(C)OC(=O)NC(c1ccccc1)C(Cl)(Cl)Cl` (stereo not given), for which the Potency result in assay [1], in assay [2] and in assay [4] was “inactive” throughout. The activation in assay [3] is 4.21% [at 17.1 µM, percent relative to cAMP agonist control]; in assay [6], 7.19% [at 30.8 µM]. Moreover, in assay [5], the activity change, negative = inhibition was -2.25% [at 30.8 µM].

As to `COc1ccc(CCNC(=O)CCCCCn2c(SCC(N)=O)nc3cc4c(cc3c2=O)OCO4)cc1OC`, the Potency result in assay [1], in assay [2], in assay [3], in assay [4], in assay [5] and in assay [6] was “inactive” throughout.
